Laboratory results reported in the supplement of paper PMC10681739.

Molecular target: T1, ETS1 (UniProt P14921)
T1 sequence: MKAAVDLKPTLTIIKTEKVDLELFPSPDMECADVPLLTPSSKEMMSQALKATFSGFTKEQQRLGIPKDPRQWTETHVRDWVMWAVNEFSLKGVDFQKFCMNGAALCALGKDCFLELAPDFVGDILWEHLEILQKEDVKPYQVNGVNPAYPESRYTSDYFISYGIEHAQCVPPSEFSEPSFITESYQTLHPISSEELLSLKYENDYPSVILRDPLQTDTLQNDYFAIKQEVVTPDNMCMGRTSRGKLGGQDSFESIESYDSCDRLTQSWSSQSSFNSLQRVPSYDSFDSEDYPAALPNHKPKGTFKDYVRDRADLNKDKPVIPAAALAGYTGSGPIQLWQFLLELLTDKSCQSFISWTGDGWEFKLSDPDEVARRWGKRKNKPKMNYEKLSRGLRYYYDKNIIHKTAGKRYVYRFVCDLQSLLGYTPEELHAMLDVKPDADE
Experiment: TF binding intensity (PBM fluorescence), negative control probe (arbitrary fluorescence units); higher = stronger binding
Description: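 gcPBM negative-control 36-bp genomic probes lacking TF binding sites. Each was incubated with recombinant human ETS1 or RUNX1 alone and detected by antibody fluorescence. Values are medians over replicate spots (4 spots for the ETS1-RUNX1 arrays, 3 for the ETS1-ETS1 array). The probes sit in constant array flanks that are not printed.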

First: TATTTCACGCAAATAAGCAGTGACTGAGGACACAGT (protein concentration 10 nM)
Second: ATAAGCCAATTTTTTTTACATTTATGAAATGAGAGA (protein concentration 10 nM)
The TF binding intensity of the first is higher: 117 for the first, 105 for the second.

Compared with “GATGCTCTGATACGCGCTGAAAAGAAGTCAGGCTTC (protein concentration 10 nM)”, “TTATAGCATCTATTTATGTAAATCATATCTCCTTTT (protein concentration 10 nM)” is lower in TF binding intensity: 134 for the first, 101 for the second.

Going from “GCCCATCATTGGAGTCCCTTGGGGGTATCTGGAGCA (protein concentration 10 nM)” to “TTCAAAGCACATTCACCCACATGATCCTATTGATCT (protein concentration 1 nM)”, the TF binding intensity rises from 161 to 468.

First: CAGAGGGGGCCTCTGGGGCAGCGGTGCTGGGAGCGG (protein concentration 10 nM)
Second: TTCATAACGTTATACACCACAATGCTAAAAAAATGA (protein concentration 1 nM)
The TF binding intensity of the first is lower: 109 for the first, 672 for the second.

Compared with “ACGTGTGGGGACCCAAGCTATCCCTAAGAAAGCACT (protein concentration 10 nM)”, “GAAAACACTAGCGTGACCTCAACAACTAAGATTAAA (protein concentration 1 nM)” is higher in TF binding intensity: 115 for the first, 490 for the second.

Going from “AGAGCCACAGTGTGGCTTGGCTGGTAAATTATTTGT (protein concentration 10 nM)” to “ACTCTAGTTTGTGATTTTTAAAACGTTTGAAAGCCA (protein concentration 10 nM)”, the TF binding intensity rises from 109 to 124.

Going from “AGTTTTTTGTTTTGAGCCGCAGTCTCGCTCTGTCGC (protein concentration 1 nM)” to “AGCGGGAGGGAGGCCAGGGAAGGCTGCTGGGGGTCG (protein concentration 10 nM)”, the TF binding intensity falls from 351 to 142.

First: TGCCGTGTACTTGATCTTGTCCCACAGAATCACCTG (protein concentration 10 nM)
Second: AAAGGCATGTAATGAACACTAAAACCCAAGAACCTG (protein concentration 10 nM)
The TF binding intensity of the first is lower: 112 for the first, 114 for the second.

First: GAAGCAAGGATAATTAACTTCTACCAGTGATCCCCA (protein concentration 10 nM)
Second: CAGTGCAGCTGTTTGCCATGTGGGCCCACACCACTG (protein concentration 10 nM)
The TF binding intensity of the first is lower: 124 for the first, 126 for the second.

Compared with “CTGAAATTAACCCAAAGGTTGTGTGTGGACCTCCCT (protein concentration 10 nM)”, “GCAGTGAGCTGAGATCACACCATTGCACTCCAGCCT (protein concentration 10 nM)” is higher in TF binding intensity: 109 for the first, 135 for the second.

First: CTCGCGGCGCACTCCCAGAGGCTGGGGGGCCGGGGC (protein concentration 10 nM)
Second: GTCAAAGGCTCTGCAGAGTCAAGTAGCCTCCCACTT (protein concentration 10 nM)
The TF binding intensity of the first is higher: 183 for the first, 112 for the second.

Going from “TGGGACCTCCAGCATATGACAGTGGACTAAGGACTG (protein concentration 10 nM)” to “AAGGTTCTGATTCCGAGTCCCCTGAGGTGGCAGTGG (protein concentration 10 nM)”, the TF binding intensity falls from 113 to 111.

Compared with “CTCTACCTACAAAAAGACTGCAATTGTGTTACCTTT (protein concentration 10 nM)”, “CAAAATGCTTAAAAGGTAACTTGACTCTTTGTTTGG (protein concentration 10 nM)” is lower in TF binding intensity: 132 for the first, 123 for the second.

Going from “ACCTCCCACTTGGCTCCCAGGTGGGTGCAGTGAGGC (protein concentration 10 nM)” to “CCTTTGTTAGTGATTTGTGGTAGCTAATGTCGTAAT (protein concentration 1 nM)”, the TF binding intensity rises from 155 to 548.

First: ACCTGGCTGTCTGGCTCCTTACTTTCCACCATTTTC (protein concentration 10 nM)
Second: AAAAAAATAGCTTTAACCACAAAAACTCCTTGAAAA (protein concentration 1 nM)
The TF binding intensity of the first is lower: 132 for the first, 514 for the second.

Going from “CAAGATCTCTAACCACACTCGTCTGTGGCACTTCTT (protein concentration 10 nM)” to “GAGCCCTTCTGGCCTCCCTGTATAAGTCCAGACTGA (protein concentration 10 nM)”, the TF binding intensity falls from 118 to 96.9.

First: TGCCAGGGTGTAATTTTTCCCACTTTCACCTCCTTC (protein concentration 10 nM)
Second: TAGGTTCTAGCCTGCTTAGCTAGAGTTTAGTTTATT (protein concentration 10 nM)
The TF binding intensity of the first is higher: 128 for the first, 110 for the second.

Going from “GAGCAGGAGAAAATGTGTCTGAGAAAGAGCTAGGAG (protein concentration 10 nM)” to “CTCCACGACCCTGAAACTAGAACAAGACCTCTCCTC (protein concentration 10 nM)”, the TF binding intensity rises from 128 to 165.

Compared with “GTCCCCTCAAGGACCCCCAGTGCAGGTGAAAAACTG (protein concentration 10 nM)”, “GCCCTCTGCGGGGCAACAGCACGAGGCATTACCCCT (protein concentration 10 nM)” is lower in TF binding intensity: 174 for the first, 107 for the second.

First: AGGTGATATCTATCCCTTTCATTTCTTCTGAACAGG (protein concentration 10 nM)
Second: CCATTAGTTCATCTTACACTCTGCCCTTTAACGTGG (protein concentration 10 nM)
The TF binding intensity of the first is lower: 114 for the first, 127 for the second.
